p53ts 39C tox = p53ts cell cytotoxicity, nonpermissive temperature | Potency, µM (titrated, usually from 46.1 µM), actives largely listed as cytotoxic | AID 902 | H1299-p53A138V viability at 39C, ATP luminescence, 24 h | 130,000 compounds, 1.5% hits; further: nearly all actives have a fitted effect of over 55% in size
IkB signaling = inhibitors of IkB signaling in ABC-DLBCL cells; 110,000 compounds, 0.04% hits; Potency, µM (doses to about 57.1 µM); ABC-DLBCL IkBa-CBG/CBR dual luciferase ratio, 4 h; response scale: scaled: untreated 0%, proteasome inhibitor 100%; active means well fitted curve in the direction sought with a large enough effect in the signal ratio, not every such curve was filed as active; inconclusive means small, poorly fitted or top-dose-only effect, or a change in a side signal; the % refers to the signal ratio;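 further: the direction sought is a rising ratio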
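Luminescence ratio of IκBα-fused green versus native red beetle luciferase in OCI-Ly3 cells, 4 h post-doxycycline with compound; red signal alone, scaled from basal (0%) to zero light (-100%), flagged nonspecific or cytotoxic effects.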
Peg3 imprint = inducers of genomic imprint erasure in mouse ES cells; mouse ES Peg3-LacZ reporter, beta-gal luminescence, 40 h; Potency, µM (titrated, usually from 60.7 µM), most hits filed as activators; 110,000 compounds, 0.02% hits; AID 1948
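Each well holds 300 Peg3LacZ-Neo (maternal) female ES cells incubated 40 h at 37C, 5% CO2. LacZ is measured by BetaGlo luminescence, with AC50 and maximum efficacy derived from dose-response curves.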
p53ts 32C tox = kills p53ts cells at the permissive temperature; 130,000 compounds, 0.93% hits; H1299-p53A138V at 32C, ATP luminescence viability, 24 h; Potency, µM (titrated, usually from 46.1 µM), actives largely listed as cytotoxic; further: nearly all actives have a fitted effect of over 55% in size
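Viability by ATPlite luminescence after 24 h compound treatment (up to 46 uM) at the permissive 32C. Cells are H1299 carrying p53 A138V. Scale runs from DMSO basal to 100 uM tamoxifen as full kill; AC50 from Hill fits.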
Of the large screens only hits and unclear results are named; the others gave an inactive call. Shown are actives, neighbours in structure and some others; about 1.8% of the full set was active somewhere. Unless noted, the call rests on the fitted dose curve; in most records, active means well fitted curve in the direction sought with a large enough effect; inconclusive means small, poorly fitted or top-dose-only effect, or another doubt; inactive means no such curve, though single readings can be large; an effect the other way counts as inactive or inconclusive.

COc1ccccc1CCNC(=O)Cc1c(C)c2ccc(O)cc2oc1=O	IkB signaling inconclusive
c1ccc2c(c1)CCN(c1nc3cc4c(cc3s1)OCO4)C2	p53ts 39C tox inconclusive, IkB signaling inconclusive, p53ts 32C tox 13µM
O=C(c1cc(-c2ccc3c(c2)OCO3)on1)N1CCOCC1	p53ts 39C tox 7.9µM, IkB signaling inconclusive, p53ts 32C tox 7.9µM
Cc1cccc(OCC(=O)Nc2ccc(-c3nc4cc(C)ccc4o3)c(O)c2)c1	p53ts 39C tox 10µM
CCCCCCCNS(=O)(=O)c1cccc2c(Cl)cccc12	p53ts 39C tox inconclusive, IkB signaling inconclusive
COc1ccc2c(c1)[C@]1(C)CCC[C@](C)(CO)[C@@H]1CC2	none (no result: p53ts 39C tox, Peg3 imprint, p53ts 32C tox)
Oc1c(Cl)cc(Cl)c2cccnc12	p53ts 39C tox 3.16µM, p53ts 32C tox inconclusive (no result: IkB signaling)
Oc1ccccc1-c1nc(/C=C/c2ccccc2Cl)no1	p53ts 39C tox 7.9µM, IkB signaling inconclusive, p53ts 32C tox 7.9µM
O=C(Nc1ccc(OC(F)(F)F)cc1)c1cc2ccccn2n1	p53ts 39C tox inconclusive, p53ts 32C tox inconclusive
Cc1cc(C)cc(NC(=O)CSc2oc(-c3ccccc3)nc2S(=O)(=O)c2ccccc2)c1	p53ts 39C tox inconclusive, IkB signaling inconclusive
CCC(C(=O)NCCc1ccc(OC)c(OC)c1OC)n1nc(C)c2sc3ccccc3c2c1=O (stereo not drawn)	none
CC(=O)O[C@H]1C2=CO[C@H](C)[C@H]3[C@H]4C5=C([C@H](O)[C@H]6O[C@@H]6C5=O)[C@H](O[C@H]4C)[C@@]23C(=O)[C@H]2O[C@@H]21	none (no result: IkB signaling, Peg3 imprint)
O=S1(=O)C=C(Sc2nnc(-c3ccccc3)o2)c2ccccc21	p53ts 39C tox inconclusive, IkB signaling inconclusive, p53ts 32C tox 12.6µM
Cn1nc(C(=O)N2CCN(c3ccccc3)CC2)c2c1-c1ccccc1SC2	none
CSc1ccc(CCNC(=O)c2cc3cc(S(=O)(=O)N4CCCCC4)ccc3n2C)cc1	none
CN1CCN(C2Cc3ccccc3Sc3ccc(S)cc32)CC1 (stereo not drawn)	none (no result: p53ts 39C tox, IkB signaling, p53ts 32C tox)
CCOC(=O)CSc1nc2c(c(=O)n1-c1ccc(OC)cc1)SCC2	p53ts 39C tox 1.3µM, p53ts 32C tox 1.3µM
COc1ccc(Nc2nc3c(S(=O)(=O)c4ccccc4)nnn3c3ccc(Cl)cc23)cc1OC	none
Cc1cc(NC(=O)c2ccc(S(=O)(=O)N(C)C)cc2)no1	none
Cc1cc(NC(=O)c2ccc(Cl)cc2)no1	p53ts 39C tox 7.9µM, p53ts 32C tox 7.9µM
CCCCCNC(=O)c1ccc2c(c1)nc(C)n2-c1cccc(C)c1	p53ts 39C tox 20µM
CN(C(=O)CSc1nc2ccccc2[nH]1)c1ccc(F)cc1	none
CC(=O)[C@@H]1CC[C@@H]2[C@@H]3CC=C4C[C@H](OS(=O)(=O)O)CC[C@@]4(C)[C@H]3CC[C@]21C	none (no result: Peg3 imprint)
Cc1cc2nc(-c3cccnc3SCC(=O)NCc3ccco3)[nH]c2cc1C	p53ts 39C tox 5µM, IkB signaling inconclusive, p53ts 32C tox 5µM
Cc1cc(Nc2cccc(C(F)(F)F)c2)nc2ccc(NC(=O)c3cccnc3)cc12	p53ts 32C tox 12.6µM (no result: p53ts 39C tox, IkB signaling, Peg3 imprint)
CCCCCCCCCCCCC[N+](C)(C)Cc1ccccc1	p53ts 39C tox 13µM, p53ts 32C tox 16µM (no result: IkB signaling)
CN(C)c1ccc(N/C=C/C(=O)c2ccccc2)cc1	p53ts 39C tox 13µM, IkB signaling inconclusive, p53ts 32C tox 5µM
COc1ccc(NC(=O)c2nc3nc(C)cc(C(F)F)n3n2)c(C)c1	none
Cc1cc(N2CCCCC2)nc2ccc(NC(=O)/C=C/c3ccccc3OC(C)C)cc12	IkB signaling inconclusive
O=C(NCc1ccccc1Cl)C1CCC(CNS(=O)(=O)c2ccc(Br)s2)CC1 (stereo not drawn)	p53ts 39C tox 12.6µM, p53ts 32C tox inconclusive
COc1cccc(-c2nc(CS(=O)CC(=O)NCc3ccccc3Cl)c(C)o2)c1 (stereo not drawn)	none
O=C(c1cc(-c2ccc(Cl)c(Cl)c2)on1)N1CCCC1	none
CCCCC(=O)Oc1ccc2oc(-c3ccc(OC)cc3)cc(=O)c2c1	p53ts 39C tox 6.3µM, IkB signaling inconclusive, p53ts 32C tox inconclusive
O=C(/C=C/c1ccc2c(c1)OCO2)c1cccs1	p53ts 39C tox 20µM, p53ts 32C tox 16µM (no result: IkB signaling)
Cc1ccc(CNC(=O)CN2C(=O)COc3ccc(S(=O)(=O)N4CCC(C)CC4)cc32)cc1	IkB signaling inconclusive
C=C1CC[C@H]2C(C)(C)[C@H](O)CC[C@]2(C)[C@@H]1COc1ccc2ccc(=O)oc2c1	none (no result: p53ts 39C tox, Peg3 imprint, p53ts 32C tox)
CCCN(C(=O)c1cc2c(s1)-c1ccccc1OC2)c1ccccc1F	IkB signaling inconclusive
Cc1ccc(C)c(-n2nnnc2Sc2nnnn2-c2ccccc2)c1	p53ts 39C tox 10µM, IkB signaling inconclusive
CCOc1ccc(NC(=O)CSc2oc(-c3cccs3)nc2S(=O)(=O)c2ccc(Cl)cc2)cc1	p53ts 39C tox 12.6µM, IkB signaling inconclusive
COc1ccc(CCNC(=O)C(C)n2nc(C)c3sc4ccccc4c3c2=O)c(OC)c1 (stereo not drawn)	p53ts 39C tox 13µM, IkB signaling inconclusive, p53ts 32C tox inconclusive
Cc1ccc(-c2cc(-c3ccccc3)no2)c(O)c1	p53ts 39C tox 5µM (no result: IkB signaling, Peg3 imprint, p53ts 32C tox)
O=C(N/N=C/c1sc2ccccc2c1O)c1ccccc1	p53ts 39C tox 7.1µM (no result: IkB signaling, Peg3 imprint, p53ts 32C tox)
CCN(CC)CCOC(=O)c1ccc(NC(=O)CSc2cc(=O)n(CC)c3ccccc23)cc1	p53ts 39C tox 10µM, Peg3 imprint inconclusive
O=C(Nc1ccc([N+](=O)[O-])cc1Cl)c1cc(Cl)ccc1O	p53ts 39C tox 4µM, IkB signaling inconclusive, p53ts 32C tox inconclusive
Cc1nc2ccc(NC(=O)Cc3cccs3)cc2s1	p53ts 39C tox 10µM, p53ts 32C tox 15.8µM
CCOc1ccc(-n2nc3ccc(NC(=O)COc4ccccc4)cc3n2)cc1	none
Cc1cc(C(=O)COC(=O)CNC(=O)c2ccco2)c(C)n1Cc1ccco1	none (no result: IkB signaling, Peg3 imprint, p53ts 32C tox)
COc1ccc(CCCO[C@@H](Cn2ccnc2)c2ccc(OC)cc2)cc1	p53ts 39C tox 32µM, IkB signaling inconclusive, p53ts 32C tox inconclusive
COc1cccc(-c2cc(C(=O)N3CCN(c4ccc(F)cc4)CC3)no2)c1	none
COC(=O)NC(c1cccc(F)c1)C(C(C)=O)C(=O)OC (stereo not drawn)	none (no result: IkB signaling, Peg3 imprint)
Cc1cccc(C(=O)N2c3ncnn3C3(CCCCC3)[C@@H]3CCCC[C@@H]32)c1	p53ts 39C tox 12.6µM
Cc1cccc(N2CCN(c3ncnc4onc(C)c34)CC2C)c1 (stereo not drawn)	p53ts 39C tox 20µM, IkB signaling inconclusive, p53ts 32C tox inconclusive
Cc1ccc(CNC(=O)c2cc3c(s2)-c2c(C)cccc2OC3)cc1	p53ts 39C tox inconclusive, IkB signaling inconclusive
CN(Cc1ccco1)c1ccnc(-c2cccc(NS(C)(=O)=O)c2)n1	p53ts 39C tox inconclusive

High-throughput results deposited in PubChem by National Center for Advancing Translational Sciences (NCATS).
